About 210 (10%) of roughly 2,100 compounds were called active. Roughly 53% stayed inconclusive and do not appear here. Calls come from the whole dose curve; as a rule, active = well fitted inhibition curve with a large enough effect; inconclusive = small, poorly fitted or top-dose-only effect, or effect the other way; inactive = no such curve, though single readings can be large or run the other way. The list shows a part of the results.
Potency is the fitted concentration of half-maximal effect.

A short description of the test: IN Cell qHTS Assay for Inhibitors of the mTORC1 Signaling Pathway in MEF (Tsc2-/-, p53-/-) Cells: Sytravon. Note: nearly all actives have a fitted effect of over 60% in size. The following applies: phospho-rpS6 immunofluorescence, 24 h; series mostly up to 38.3 µM; activity, negative = inhibition: at the top concentration. Put shortly:
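Immunofluorescence of rpS6 phosphorylation (Ser235/236) in mouse embryonic fibroblasts lacking Tsc2 and p53, after 24 h compound exposure; Hoechst-normalized signal imaged, each well scored as % active cells relative to rapamycin (7.5 nM) and DMSO controls.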
With `O=C1CC(c2c(F)cccc2Cl)c2c(ccc3ccccc23)N1` (configuration not stated), the “activity, negative = inhibition” value was 2% (inactive).
`COc1ccc(CNC(=O)CCCc2cn(C)c3ccccc23)c(OC)c1`: the “activity, negative = inhibition” value is 6.25% (inactive).
Turning to `CCS(=O)(=O)c1ncc(Cl)c(C(=O)N(Cc2ccccc2)Cc2ccco2)n1`, the Potency is 3.69 µM (active).
For `Cc1noc2ncnc(N3CCN(c4ccccc4F)CC3)c12`, the “activity, negative = inhibition” value was -0.0728% (inactive).
Same read-out and setting: the same measure for `Cc1ccc(-c2cc(C(=O)N3CCN(c4ccccc4)CC3)c3ccccc3n2)cc1C`: -15.7% (inactive).
The same measure, in the same setting: the same measure for `COc1ccccc1NC(=O)C1=C(C)Nc2nc(SCc3ccccc3)nn2C1c1cccs1` (configuration not stated): -16.2% (inactive).
The same measure, in the same setting: the figure for `CCCN1CCN(c2ncnc3sc(C(=O)Nc4ccc(OC(F)(F)F)cc4)c(C)c23)CC1` is -14.8% (inactive).
As for `CCCN1C(=O)c2[nH]nc(-c3ccccc3O)c2C1c1ccc(OCc2ccccc2)c(OC)c1` (configuration not stated), the “activity, negative = inhibition” value was -29% (inactive).
On to `COc1ccc2nc(C)cc(Nc3ccc(Cl)c(Cl)c3)c2c1`, for which the Potency was 13.1 µM (active).
For `COc1cccc(C2C(C(N)=O)=C(C)Nc3nc(CCCO)nn32)c1` (configuration not stated), the “activity, negative = inhibition” value was -9.38% (inactive).
The same measure, in the same setting: the same measure for `CC(=O)N1c2ccc(S(=O)(=O)NCC3CCC(C(=O)Nc4cc(C)cc(C)c4)CC3)cc2CC1C` (configuration not stated): -17.7% (inactive); for `Cc1cncn1CCc1nc2c3ccccc3nc(SCC(=O)Nc3ccccc3F)n2n1`: -18.2% (inactive).
On the same count and under the same terms, the figure for `COCc1oc2ccc(NS(=O)(=O)c3ccc(C)cc3)cc2c1C(=O)OC` is -1.83% (inactive).
Same read-out and setting: the figure for `CCOC(=O)c1cnc2ccc(C)cc2c1Nc1ccc(OCc2ccccc2Cl)cc1` is -12.1% (inactive).
`COc1ccc(CNCCC(c2ccc(C)cc2)c2ccco2)cc1` (configuration not stated): the “activity, negative = inhibition” value was -100% (inactive).
On the same count and under the same terms, the same measure for `Cc1ccc(S(=O)(=O)c2nc(S(=O)(=O)c3ccccc3)sc2NCCCOC(C)C)cc1`: -4.2% (inactive); for `CC(=O)c1ccc(N2CCN(S(=O)(=O)c3ccc(-c4coc(C)n4)cc3)CC2)cc1`: -10.4% (inactive).
Take `CCOc1ccc(-c2cc(CCCC(=O)NCCc3ccc(OC)c(OC)c3)no2)cc1`: the “activity, negative = inhibition” value is -10% (inactive).
On the same count and under the same terms, the same measure for `Cc1cccc(-c2noc(CNC(=O)c3ccc(C)cc3C)n2)c1`: -7.27% (inactive).
As for `CC1C(=O)N2CCCc3cc(S(=O)(=O)Nc4ccc(Br)cc4F)cc1c32` (configuration not stated), the Potency was 14.7 µM (active).
On the same count and under the same terms, the same measure for `Cc1ccc(Nc2nc(Nc3ccc(C)c(C)c3)nc(N3CCOCC3)n2)cc1C`: 0.656 µM (active); for `COc1ccc(-c2nc(CN3CCC(C(=O)NCCCN4CCN(c5ccccc5F)CC4)CC3)c(C)o2)cc1OC`: 13.1 µM (active).
With `CC(=O)c1c(C)oc2ccc(N(C(=O)c3ccncc3)S(=O)(=O)c3ccc(F)cc3C)cc12`, the “activity, negative = inhibition” value is -30.3% (inactive).
As for `COc1ccc(CNc2oc(/C=C/c3cccc(OC)c3)nc2C#N)cc1`, the “activity, negative = inhibition” value is -16.9% (inactive).
The same measure, in the same setting: the figure for `COc1ccc(-n2ncc3c(NCCCOC(C)C)ncnc32)cc1` is -3.87% (inactive); for `Cc1cccc(-n2cnc3cc(C(=O)NC4CCCCCC4)ccc32)c1` it is -13.7% (inactive).
On the same count and under the same terms, the figure for `CCC(=O)N1CCc2cc(Br)cc(S(=O)(=O)N3CCCC(C(=O)Nc4ccc(CC)cc4)C3)c21` (configuration not stated) is -0.347% (inactive).
Consider `COc1ccccc1N1CCN(C(=O)c2cnc(N3CCCCC3)c3ccccc23)CC1`, for which the Potency was 5.85 µM (active).
Turning to `CCCCOc1ccc(CN2C(=O)C(=O)c3cc(Br)cc(C)c32)cc1OC`, the Potency was 5.85 µM (active).
In the case of `CCC(C)S(=O)(=O)c1oc(-c2cccs2)nc1S(=O)(=O)c1ccccc1` (configuration not stated), the Potency is 1.47 µM (active).
As for `CCCc1nn2c(=O)cc(COC(=O)c3cccc(NC(=O)c4ccc(OCC)cc4)c3)nc2s1`, the “activity, negative = inhibition” value was 0% (inactive).
The same measure, in the same setting: the same measure for `Cc1ccc(C)c(NC(=O)CSc2cn(CC(=O)N3CCCC3)c3ccccc23)c1`: -2.42% (inactive); for `CCSc1oc(-c2ccc(F)cc2)nc1S(=O)(=O)c1ccc(C)cc1`: -11.9% (inactive).
As for `CC(C)(C)c1ccc(Oc2nc3ccccn3c(=O)c2/C=C(\C#N)c2nc3ccccc3[nH]2)cc1`, the “activity, negative = inhibition” value was 16.3% (inactive).
Same read-out and setting: the same measure for `CC1=C(C(=O)Nc2ccccc2C)C(c2cccs2)n2nc(SCc3ccccc3)nc2N1` (configuration not stated): -100% (inactive).
Consider `Cc1cc(C)c2c(=O)cc(CSCC(=O)Nc3nnc(C)s3)[nH]c2c1`, for which the “activity, negative = inhibition” value is -13.5% (inactive).
The same measure, in the same setting: the figure for `O=C(Nc1ccc(Cl)cc1)c1cc(S(=O)(=O)N2CCCc3ccccc32)ccc1F` is 6.25% (inactive); for `COc1ccc2c(c1)c(=O)c(S(=O)(=O)c1ccc(Cl)cc1)cn2C` it is -15.6% (inactive).
The same measure, in the same setting: the figure for `CCCCN(CCCC)CCCNC(=O)c1cc(-c2ccc(Cl)s2)nc2ccccc12` is 25.2% (inactive); for `Cc1ccc(-c2nc(S(=O)(=O)c3ccc(C)cc3)c(N3CCN(c4ccccc4)CC3)o2)cc1` it is 1.43% (inactive); for `COc1ccccc1C(=O)Nc1ccc2nc(N3CCC(C)CC3)cc(C)c2c1` it is 2.28% (inactive).
Consider `CCOc1ccc(Nc2nc(-c3cccc(Cl)c3)c3c(n2)-c2ccccc2OC3)cc1`, for which the Potency was 2.07 µM (active).
Consider `Cc1cccc(Nc2nc(Nc3cccc(C)c3)nc(N3CCOCC3)n2)c1`, for which the Potency is 1.47 µM (active).
In the case of `CCCN(Cc1cccs1)C(=O)Nc1ccccc1C`, the “activity, negative = inhibition” value was -11.5% (inactive).
For the molecule `CCCOC(=O)c1cccc(NC(=O)c2c(-c3ccccc3Cl)noc2C)c1`, the “activity, negative = inhibition” value is 0.806% (inactive).
For `CCOCc1cc(CN2CCN(c3cccc(C(F)(F)F)c3)CC2)c(O)c2ncccc12`, the “activity, negative = inhibition” value was -28% (inactive).
In the case of `CCOc1ccc(Nc2nc(Nc3ccc(OCC)cc3)nc(N3CCOCC3)n2)cc1`, the Potency is 0.826 µM (active).
As to `Cc1cccc(C(=O)Nc2ccccc2SCc2cc(=O)c3cccc(C)c3[nH]2)c1`, the “activity, negative = inhibition” value was -11.8% (inactive).
For `Cc1cccc(Cn2c(=O)n(CCCC(=O)NCc3ccccc3Cl)c(=O)c3ccccc32)c1`, the “activity, negative = inhibition” value is -5.71% (inactive).
For the molecule `COc1ccccc1NC(=O)Cn1c(SCC(=O)Nc2ccc(F)cc2)nc2ccccc21`, the “activity, negative = inhibition” value was -4.21% (inactive).
Take `Cc1cccc(C)c1NC(=O)Cn1c(=O)n(CCC(=O)NCc2ccccc2Cl)c(=O)c2sccc21`: the “activity, negative = inhibition” value is -89.9% (inactive).
Still for that read-out and setting: the same measure for `O=C(Nc1cc(Cl)cc(Cl)c1)c1ccc(F)c(S(=O)(=O)N2CCCCCC2)c1`: 6.25% (inactive); for `COc1cc2c(cc1OC)n(CC(=O)Nc1ccc(C)cc1C)c(=O)n1nc(-c3ccccc3)nc21`: -81.9% (inactive).
Still for that read-out and setting: the figure for `CCN(Cc1ccccc1)Cc1c(O)ccc2oc(C)c(C(=O)Nc3ccc(C)cc3C)c12` is -5.82% (inactive).
For the molecule `CC1CCN(C(=O)CN2c3ccc(C(C)C)cc3-c3ccccc3S2(=O)=O)CC1`, the “activity, negative = inhibition” value is -27% (inactive).
Same read-out and setting: the same measure for `CCCC1=Nc2cc(C(=O)NCCOC)ccc2Sc2ccccc21`: -6.5% (inactive); for `CCOC(=O)c1c(C)[nH]c(CCC(=O)NCc2ccc(OC)cc2OC)c1C`: 12.9% (inactive).
On to `O=C(Nc1ccccc1F)c1nc(S(=O)(=O)Cc2ccccc2F)ncc1Cl`, for which the Potency is 2.33 µM (active).
Same read-out and setting: the figure for `CCOc1ccccc1NC(=O)Cn1c(=O)n(CCC(=O)NCc2ccc3c(c2)OCO3)c(=O)c2ccccc21` is 4.65 µM (active).
Still for that read-out and setting: the same measure for `COc1ccc(N2CCN(C(=O)C(C)n3nc(C)c4sc5ccccc5c4c3=O)CC2)cc1` (configuration not stated): 1.85 µM (active).
For `Cc1ccc(S(=O)(=O)N2CCc3cc(C(=O)Nc4ccc(C(F)(F)F)cc4)ccc32)cc1`, the “activity, negative = inhibition” value is -1.55% (inactive).
For `CCSc1ccccc1C(=O)Nc1ccc(-c2nc3ccccc3s2)c(O)c1`, the Potency was 4.65 µM (active).
Take `COC(=O)c1c(NC(=O)c2ccc(S(=O)(=O)N3CCC(C)CC3)cc2)sc2c1CCN(C)C2`: the “activity, negative = inhibition” value was -13.9% (inactive).
On the same count and under the same terms, the figure for `COc1ccc(-n2nnc(-c3nsc(NC(=O)c4ccc(C)c(C)c4)n3)c2C)cc1Cl` is -25.9% (inactive); for `CCOC(=O)N1CCc2c(sc3c2C(=O)NC(c2cc(OC)c(OC)c(OC)c2)N3)C1` (configuration not stated) it is -16.6% (inactive).
On the same count and under the same terms, the same measure for `CCc1ccc(NC(=O)C2CCC(CNS(=O)(=O)c3ccc4c(c3)CC(C)N4C(C)=O)CC2)cc1` (configuration not stated): 0.227% (inactive); for `COc1cc(Cl)c(C)cc1Nc1c2c(nc3ccccc13)CCC2`: -95.5% (inactive).
On to `Cc1ccc2onc(CC(=O)Nc3cccc(C(F)(F)F)c3)c2c1`, for which the “activity, negative = inhibition” value is -16.8% (inactive).
Same read-out and setting: the figure for `FC(F)(F)c1ccc(C2=Nc3ccccc3NC(c3cccs3)=N2)cc1` is -26.8% (inactive).
On to `Cc1nnc(NC(=O)c2nc(S(=O)(=O)Cc3ccccc3)ncc2Cl)s1`, for which the Potency was 16.5 µM (active).
Turning to `CCCS(=O)(=O)N1CC(=O)N(c2ccccc2C)C(C)(C(=O)NC2CCCC2)C1` (configuration not stated), the “activity, negative = inhibition” value was -15% (inactive).
On the same count and under the same terms, the figure for `Cc1ccc(C2c3c(-c4cc(C)ccc4O)n[nH]c3C(=O)N2Cc2ccco2)cc1` (configuration not stated) is -28.4% (inactive); for `CCOC(=O)c1cc(S(=O)(=O)NCc2ccc(OC)cc2)[nH]n1` it is -9.55% (inactive); for `COc1ccc(-c2cc(C(=O)Nc3ccc4c(c3)OCO4)no2)cc1` it is -7.44% (inactive).
Consider `Cc1cc(=O)n2nc(N3CCC(C(=O)NCc4ccc(Cl)cc4)CC3)sc2n1`, for which the “activity, negative = inhibition” value is -2.82% (inactive).
Still for that read-out and setting: the same measure for `CCC1CCCCN1CCCNC(=O)c1ccc2c(c1)N(Cc1cccc(Cl)c1)C(=O)c1ccccc1S2(=O)=O` (configuration not stated): 0% (inactive); for `CCCCc1ccc(NC(=O)c2ccc3c(c2)CCN3S(=O)(=O)c2ccccc2)cc1`: -20.3% (inactive).
With `COc1ccc(CC(=O)Nc2sc3c(c2C(=O)Nc2cccc(C)c2)CCCCC3)cc1`, the Potency is 11.7 µM (active).
With `O=C(Nc1cc(Cl)cc(Cl)c1)c1ccc(F)c(S(=O)(=O)NC2CCCCC2)c1`, the “activity, negative = inhibition” value is 6.25% (inactive).
In the case of `Cc1ccc(-c2nc3ccc(Cl)cn3c2Nc2ccccc2C)s1`, the “activity, negative = inhibition” value was 6.27% (inactive).
The same measure, in the same setting: the figure for `O=C(Nc1ccc(F)c(Cl)c1)c1cc(S(=O)(=O)N2CCCc3ccccc32)ccc1F` is 6.25% (inactive); for `O=C(CCCCn1c(=O)[nH]c2ccsc2c1=O)N1CCN(c2cccc(Cl)c2)CC1` it is 13.4% (inactive).
Take `CC1CCCCN1S(=O)(=O)c1ccc(C(=O)Nc2sc3c(c2C(N)=O)CC(C)(C)NC3(C)C)cc1` (configuration not stated): the “activity, negative = inhibition” value was 6.25% (inactive).
Still for that read-out and setting: the same measure for `O=C(Nc1ccc(Cl)cc1F)c1cc(S(=O)(=O)NC2CCCCCC2)ccc1F`: -26.2% (inactive); for `COc1cccc(-n2c(SCc3cccc(C)c3)nc3c([nH]c4ccccc43)c2=O)c1`: -10.7% (inactive).
On the same count and under the same terms, the same measure for `COc1ccc2c(c1)c(=O)c(C(=O)c1ccc(C)cc1)cn2Cc1ccccc1F`: -12.8% (inactive); for `CCc1ccc(NC(=O)C2CCCN(S(=O)(=O)c3c(C)noc3/C=C/N(C)C)C2)cc1` (configuration not stated): -15.8% (inactive).
In the case of `CCS(=O)(=O)c1oc(-c2ccc(F)cc2)nc1S(=O)(=O)c1ccc(Br)cc1`, the Potency was 2.93 µM (active).
On to `COc1ccc(CNc2oc(COc3cccc(C)c3)nc2C#N)cc1`, for which the Potency was 3.69 µM (active).
In the case of `COc1ccc(NC(=O)c2c(C)oc3ccc(O)c(CN4CCC(C)CC4)c23)cc1Cl`, the Potency was 13.1 µM (active).
For `Cc1cc(C)c(NC(=O)Cn2cc(S(=O)(=O)Cc3ccccc3F)c3ccccc32)c(C)c1`, the “activity, negative = inhibition” value was -29.4% (inactive).
Same read-out and setting: the same measure for `O=C(Nc1ccc(Cl)cc1)C1CCC(CNS(=O)(=O)c2ccc(Br)s2)CC1` (configuration not stated): -26% (inactive).
